We go through 17 compounds from PubChem BioAssay AID720517 (National Center for Advancing Translational Sciences (NCATS), 2013).

Results filed as inconclusive are left out. Unmarked numbers belong to inactive results. Calls come from the whole dose curve; as a rule, active = well fitted activation curve with a large enough effect; inconclusive = small, poorly fitted or top-dose-only effect; inactive = flat fitted curve, though single readings scatter.

The nature of this test: qHTS for Inhibitors of Cell Surface uPA Generation: FP59 Counterscreen for Cherry-picked Compounds. Note: 0% is about no effect. The following applies: FP59 anthrax toxin cytotoxicity counterscreen, cells; series mostly up to 115 µM; activity (protection from FP59): at the top concentration. For orientation: qHTS replaces the single test concentration by a dilution series.
On to `CC(C)(C)C(=O)NCCc1nc2ccccc2n1CC(=O)c1ccc(Cl)cc1`, for which the “activity (protection from FP59)” value is 0.0081%. For `Cc1cnc(CNC(=O)C2CCC(=O)N(CCc3cccc(F)c3)C2)[nH]1` (configuration not stated) the value was -1.19%; for `COc1ccc(S(=O)(=O)c2c(O)c3ccc(C(=O)Nc4ccccc4)cc3[nH]c2=O)cc1`, -1.37%; for `Cc1ccc(NS(=O)(=O)c2c(C)nc3sccn3c2=O)c(C)c1`, -1.1%. As for `COCCOc1ccc(C(F)(F)F)cc1NC(=O)COC(=O)Cc1c[nH]c2ccccc12`, the “activity (protection from FP59)” value is -1.38%. Take `Cc1cc(=O)[nH]c2c(C)cc(S(=O)(=O)Nc3ccc(O)cc3)cc12`: the “activity (protection from FP59)” value was 1.18%. As for `Cc1oc2c(Cl)c(Cl)c(O)c(CN(C)C)c2c1C(=O)c1ccc(Cl)cc1`, the “activity (protection from FP59)” value is -0.466%. As for `COc1ccc(S(=O)(=O)N2CCOCC2)cc1NC(=O)CN1C(=O)NC2(CCCC2)C1=O`, the “activity (protection from FP59)” value is -1.31%. As to `Cc1nc(N2CCN(c3ccc(Cl)cc3)CC2)[nH]c(=O)c1C`, the “activity (protection from FP59)” value is -0.777%.

As to `Cc1cnc(C(=O)OCC(=O)Nc2ccc3c(c2)OCCO3)cn1`, the “activity (protection from FP59)” value was -1.24%.

Take `Cc1ccc(CC2CC(=O)N(c3cc(C)ccc3C)C2=O)cc1` (configuration not stated): the “activity (protection from FP59)” value is -1.38%. With `Cc1oc(-c2ccccc2F)nc1CS(=O)(=O)CC(=O)NC1CCCC(C)C1C` (configuration not stated), the “activity (protection from FP59)” value was 3.16%. For the compound `CCOC(=O)C1CCN(C(=O)COC(=O)c2c(C)c(CC)nc3ccccc23)CC1`, the “activity (protection from FP59)” value is -1.5%. On to `CC(CCc1ccccc1)NC(=O)c1ccc(NC(=O)c2cccc(Br)c2)cc1` (configuration not stated), for which the “activity (protection from FP59)” value is -1.22%. Regarding `O=C(COC(=O)c1cccc([N+](=O)[O-])c1)NNC(=O)c1cccs1`, the “activity (protection from FP59)” value is -1.51%. `Cc1cnc(CNC(=O)CC2C(=O)NCCN2Cc2ccccc2C(F)(F)F)cn1` (configuration not stated): the “activity (protection from FP59)” value was -1.1%. Turning to `C[N+]1(CC(O)c2ccccc2)CCCCCC1` (configuration not stated), the “activity (protection from FP59)” value is -1.28%.
